Only a selection was taken, and hits are over-represented in it overall.
KDM5B inhibitor: Primary screen for KDM5B Histone Demethylases FDH-coupled qHTS; Potency, µM (titrated, usually from 57.7 µM), hits mostly inhibitors; KDM5B demethylase, FDH-coupled NADH fluorescence (FDH is formaldehyde dehydrogenase); actives 2.6% (n = 220,000); Lysine-specific demethylase 5B (Homo sapiens), Q9UGL1; active = well fitted inhibition curve with a large enough effect; also: nearly all actives have a fitted effect of over 70% in size
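Compound dilutions met 200 nM (final) KDM5BΔAP for 10 min at room temperature before substrate addition. The substrate mix held 12.5 µM H3K4me3 with cofactors 25 µM α-ketoglutarate and 50 µM Fe²⁺. NADH signal gain over 30 min defined activity.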
Each line names hits and unclear results; the compound was inactive in the other large screens.

COc1ccc(Nc2cc(C)nc3nc(-c4ccccc4)nn23)cc1	none
C=CCN1C(=O)COc2ccc(NC(=O)c3cc(=O)c4c(C)cc(C)cc4o3)cc21	none
CCOC(=O)c1sc(NC(=O)c2cccc(S(=O)(=O)N3CCOCC3)c2)cc1C	none
O=C(NC1CCCC1)c1cc2c(s1)CCN(C(=O)c1ccc(F)cc1)C2	none
CCOc1ccc(C(C)=O)cc1COC(=O)C(C)NC(=O)c1ccccc1 (centres undefined)	none
O=C(O)CC(c1cccnc1)c1c[nH]c2ccccc12 (centres undefined)	none
CCc1c(C)sc2nc(NCc3ccco3)n3nc(-c4ccco4)nc3c12	none
CCNC(=O)NC(=O)CSc1nc(C)c(C)n1C1CCCC1	none
COCCn1cnc2c1c(=O)n(CC(=O)Nc1c(C)cc(C)cc1C)c(=O)n2CC(C)C	none
COc1ccc(-c2cc(-c3c(C)noc3C)c3cncn3c2)cc1	KDM5B inhibitor 32µM
Cc1ccc(S(=O)(=O)N2CCCN(C(C(=O)NC3CC3)c3ccccc3)CC2)cc1 (centres undefined)	none
Cc1ccc(S(=O)(=O)NC[C@H]2O[C@@H](CO)[C@@H](O)[C@H]2N2CCCC2)cc1	none
O=C(c1nc(-c2cccnc2)c2ccccn12)N1CCOCC1	KDM5B inhibitor 112µM
Cc1oc(-c2ccccc2)nc1CC(=O)Nc1ccc(S(=O)(=O)NC2CC2)cc1	none
Cc1ccccc1NC(=O)c1ccc2c(c1)NC(=O)CS2	none
O=C(CCn1ccc2ccccc21)N1CCN(S(=O)(=O)c2cccc(F)c2)CC1	none
CCC(=O)NCc1csc(-c2cccs2)n1	none
CCC1CCCCN1CCCNC(=O)c1cc2c(Cl)nc3ccc(C)cc3c2s1 (centres undefined)	none
O=C(NCc1c[nH]c2ncccc12)c1ccncc1	none
O=C(NCCCN1CCCC1=O)c1ccc(-c2ccc(N3CCSCC3)nc2)cc1	none
C[S+](=O)([O-])c1ccc(-c2cc3c(cn2)CN(Cc2ccccc2)CCN3)cc1	KDM5B inhibitor 28µM
Cc1ccc(C(=O)/C=C/c2cccc3ccccc23)o1	none
Cc1ccc(-c2nc(C(=O)N3CCN(Cc4ccc5c(c4)OCO5)CC3)no2)cc1	none
COc1cc(-c2cccs2)cc2c1OCCN(C(=O)C(C)Cn1cncn1)C2 (centres undefined)	none
O=C(NCCCN1CCCc2ccccc21)c1cccnc1N1CC2CC(C1)[C@H]1CCCC(=O)N1C2 (some centres undefined)	KDM5B inhibitor 28µM
Cc1ccc(-n2cc(C(=O)N3CCc4ccccc4C3)nn2)cc1	none
CCCCc1ccc(OC(=O)c2ccc(O)cc2)cc1	none
Cc1oc(-c2ccccc2)nc1C(=O)Nc1ccccc1Cc1ccccc1	none
O=C(c1cccnc1)N1CCC(OC2CCN(c3ccccc3)CC2)CC1	none
Cc1c(C(=O)OCc2ccccc2)sc(=S)n1-c1ccccc1	none
COc1ccc2[nH]c(=O)c(CCC(=O)N(C)CCc3ccccc3)cc2c1	KDM5B inhibitor 28µM
COc1ccc(-c2ccnc(N[C@H]3CO[C@H]4[C@@H]3OC[C@@H]4NC(=O)c3ccc4c(c3)OCO4)n2)cc1	none
CCNC(=O)CC1COCCN1C(=O)c1csc(-c2cccs2)n1 (centres undefined)	KDM5B inhibitor 22.4µM
CC1N(O)C(C)(C)C(c2ccc(Cl)cc2)=[N+]1[O-] (centres undefined)	none
C#CCNC(=O)CN1CCN(C(=O)C2CCCC2)CC1	none
CCOC(=O)C1=C(c2ccccc2)NC(=S)NC1c1ccccc1 (centres undefined)	none
O=C(CSc1c2c(nc3ccc(Cl)cc13)CCCC2)Nc1nc2ccccc2s1	none
CCOc1ccc(CN(Cc2cccc(Oc3ncccn3)c2)C2CC2)cc1	none
C[S+](=O)([O-])c1ccc(-c2nc(C(=O)NCc3cccnc3)n3ccccc23)cc1	none
O=C(O)CCn1ncc2cc(OCC3CCN(C(=O)COc4ccccc4)CC3)ccc21	none
O=C(c1cc2c(s1)CCC(C(=O)N1CCN(C3CCCC3)CC1)C2)N1CCCCCC1 (centres undefined)	none
COc1ccc([C@@H](NC(=O)c2sc(C)nc2C)C2CC(O)C2)cn1 (some centres undefined)	none
COCC(C)NC(=O)c1csc2nc(-c3cccc(C(F)(F)F)c3)cn12 (centres undefined)	none
CCc1noc(-c2nc(-c3ccccc3C)no2)n1	none
O/N=C/c1ccc(OCc2c(Cl)cccc2Cl)cc1	none
COc1ccc(-c2nc3cnccn3c2NCCC(=O)N2CCCCCC2)cc1	KDM5B inhibitor 28µM
CCCNc1nc2ccccc2nc1C(=O)Nc1c(C)cccc1CC	none
O=C(Cc1cccc2cccnc12)NCc1ccccc1	none
Cc1ccc(N(CC(=O)N2CCN(C(c3ccccc3)c3ccccc3)CC2)S(C)(=O)=O)cc1	none
Cn1cc(C(NC(=O)c2ccc3c(c2)ncn3CCO)C2CC(O)C2)cn1 (centres undefined)	none
Cc1ccccc1CN1CCCC2(Cc3ccccc3CNC2=O)C1 (centres undefined)	none
O=c1cc(-c2ccc(F)cc2)oc2ccc(Cl)cc12	none
O=C(CCOc1cccc(F)c1)N1CCC(c2nnc3n2CCC3)CC1	none
Cc1nc(C2(NC(=O)CCn3c(=O)oc4ccccc43)CCCCC2)no1	none
O=C(NC1CCCc2c1[nH]c1ccccc21)c1n[nH]c2c1CCCC2 (centres undefined)	KDM5B inhibitor 14.1µM
CC(=O)Nc1ccc(S(=O)(=O)N[C@H]2CO[C@H]3[C@@H]2OC[C@H]3OC(=O)Nc2ccccc2)cc1	none
c1ccc(-c2ccnc3nc(-c4cccs4)nn23)cc1	KDM5B inhibitor 32µM
COc1ccc(S(=O)(=O)Nc2ccc(Nc3nc(C)cc(N(C)C)n3)cc2)cc1C	none
COc1ccc(-n2c(SC(C(=O)N3CCCC3)c3ccccc3)nnc2-c2ccncc2)cc1 (centres undefined)	none
CCn1cc(S(=O)(=O)N2CCCC2C(=O)O)c(C)n1 (centres undefined)	none
CCSC1=C(C#N)C(c2ccc(C)cc2)C2=C(CCCC2=O)N1 (centres undefined)	none
COc1cc(F)ccc1-c1cc(-c2c(C)noc2C)cc2c1C(=O)N(C)C2	KDM5B inhibitor 32µM
O=C(NCCN1CCc2ccccc2C1)c1ccc(Cl)cc1	none
COc1cccc(-c2nc(N3CCOCC3)cc3c2CN(CC(F)(F)F)C3=O)c1OC	KDM5B inhibitor 31.6µM
O=C(N[C@H]1CO[C@H]2[C@@H]1OC[C@@H]2Nc1nccc(C2CCCC2)n1)c1ccccc1	none
COc1ccc(NS(=O)(=O)c2cc(-c3n[nH]c(=O)c4ccccc34)ccc2C)cc1	none
O=C(NCc1cccc(C(F)(F)F)c1)c1n[nH]c2c1CCCC2	none
CSc1ccc(-c2nc(CN3CCOC(CCO)C3)c(C)o2)cc1 (centres undefined)	KDM5B inhibitor 16µM
N#Cc1ccc(C(=O)/C=C/c2cc3ccccc3nc2N2CCOCC2)cc1	none
COc1ccc(Cl)cc1NC(=O)Cn1ncc2ccc(OC)c(OC)c2c1=O	none
O=C(Cc1c[nH]c2ncc(-c3ccc(Oc4ccccc4)cc3)cc12)N1CCOCC1	KDM5B inhibitor 40µM
Cc1ccc(-c2nc(CN(C)CC(=O)N(C)C)co2)cc1	none
COc1ccc(NC(=O)Nc2ccc(C)n(CC(=O)Nc3ccc(C)c(C)c3)c2=O)cc1	KDM5B inhibitor 18µM
CC(NC(=O)COc1ccccc1)C(=O)N1CCN(c2ccccn2)CC1 (centres undefined)	KDM5B inhibitor 22.4µM
COc1cccc(N2CCN(C(=O)CCC[C@H]3NC[C@@H]4C[C@H]3CN(Cc3ccccc3)C4)CC2)c1	KDM5B inhibitor 25.1µM
COc1cc(F)cc(-c2cccc(COc3cnc4c(ccn4CC(=O)O)c3)c2)c1	KDM5B inhibitor 35µM
CSc1ccc(/C=C2N=C(/C=C/c3ccccc3)OC/2=O)cc1	none
Cc1nc(C)c(-c2csc(Nc3ccc(N(C)C)cc3)n2)s1	none
O=C(NCc1ccc(F)cc1)c1nc(-c2ccc(F)cc2)c2ccccn12	KDM5B inhibitor 32µM
Cc1ccccc1C(=O)N1CCC(C(=O)Nc2ccc(C(C)C)cc2)CC1	none
CCOC(=O)/C(C#N)=C/c1ccsc1C	none
Cc1cn2nc(C(=O)Nc3ccc(C)c(F)c3)cc2c(N(C)Cc2ccccc2)n1	none
S=C(NCc1ccc(Cl)cc1)NC1CCCC1	none

High-throughput results (PubChem BioAssay)
